Test results from PubChem BioAssay (Tox21).
Results filed as inconclusive are left out. Calls of active or inactive are those of the source. Calls follow the shape of the full dose curve.

molecular target: 5-hydroxytryptamine receptor 2A (Homo sapiens) (UniProt P28223); experiment: 5-hydroxytryptamine receptor 2A (HTR2A) small molecule antagonists, cell-based qHTS assay (AID 1963586); settings: HTR2A-CHO cells, DOI-induced calcium flux, fluorescence; series mostly up to 61.5 µM; activity, negative = inhibition: at the top concentration; also: nearly all actives have a fitted effect of over 45% in size
Description: National Center for Advancing Translational Sciences [NCATS]
Division of Preclinical Innovation [DPI]
U.S. Environmental Protection Agency [EPA]
National Institutes of Environmental Health Sciences [NIEHS]
National Toxicology Program [NTP]
U.S. Food and Drug Administration [FDA]
The HTR2A receptor is a subtype of the 5-HT2 receptor that belongs to the serotonin receptor family and is a G protein-coupled receptor (GPCR). The HTR2A-CHO cell line stably expressing human 5-hydroxytryptamine receptor 2A (HTR2A) can be used for screening antagonists of interactions between 5-HT2 and its ligands. The HTR2A-CHO calcium flux assay is a homogeneous fluorescence-based assay for detecting the intracellular calcium level using FDSS kinetic plate reader system.
Tox21 Assay Protocol Summary:
HTR2A-CHO cells were dispensed at 2000 cells/3uL/well in 1536-well black-clear bottom plates using a Multidrop Dispenser. After the assay plates were incubated at a 37 C/5% CO2 incubator for 18 h, 3 uL of Dye Loading Buffer was transferred to the assay plate by a Flying Reagent Dispenser. The assay plates were incubated at 37 C for 1h. For antagonist mode, 23 nL of compounds dissolved in DMSO, positive controls or DMSO only was transferred to the assay plate by a pin tool. After 5 min incubation at room temperature, 1.5 uL of 4-Iodo-2,5-dimethoxy-alpha-methylbenzeneethanamine hydrochloride (DOI) at 4nM was added to each well. The fluorescence intensity in the plates was measured using FDSS 7000EX kinetic plate reader for 3 min at 1 sec intervals.
% is scaled to controls: 0 for no effect and ±100 for the full control effect; potency is read from the fitted curve at half-maximal effect.

5-hydroxytryptamine receptor 2A (Homo sapiens), sequence (P28223 whole entry, looked up): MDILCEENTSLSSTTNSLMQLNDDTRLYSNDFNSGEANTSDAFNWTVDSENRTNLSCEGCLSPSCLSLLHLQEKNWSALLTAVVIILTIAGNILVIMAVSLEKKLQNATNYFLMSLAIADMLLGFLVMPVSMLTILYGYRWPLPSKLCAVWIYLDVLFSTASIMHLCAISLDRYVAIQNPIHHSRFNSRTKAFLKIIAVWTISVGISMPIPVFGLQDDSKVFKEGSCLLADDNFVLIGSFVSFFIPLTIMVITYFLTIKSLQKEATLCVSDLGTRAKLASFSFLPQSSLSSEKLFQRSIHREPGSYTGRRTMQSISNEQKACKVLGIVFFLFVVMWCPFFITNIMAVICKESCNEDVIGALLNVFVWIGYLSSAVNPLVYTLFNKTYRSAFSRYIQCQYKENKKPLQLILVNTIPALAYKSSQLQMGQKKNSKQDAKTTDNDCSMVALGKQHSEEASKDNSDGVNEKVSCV

SMILES	activity, negative = inhibition	Potency
O=C(O)c1cccc(C(=O)O)c1C(=O)O	0.121% (inactive)	
CCCCCCCC(=O)Oc1c(Br)cc(C#N)cc1Br	-39.6% (inactive)	
CC(=O)OC(C)(C)Cc1ccccc1	-3.45% (inactive)	
CN1CCN(c2c(F)cc3c(=O)c(C(=O)O)cn4c3c2OCN4C)CC1	-5.02% [at 12.7 µM] (inactive)	
CC(C)=CCC1C(=O)N(c2ccccc2)N(c2ccccc2)C1=O	6.98% [at 28.5 µM] (inactive)	
Nc1ccccc1O	-4.04% (inactive)	
CC1(C)Cc2cccc(N)c2O1	-3.17% (inactive)	
CCNS(=O)(=O)c1ccc(C)cc1	-16.8% (inactive)	
C=CCON/C(CCC)=C1\C(=O)CC(C)(C)C(C(=O)OC)=C1O	13.7% (inactive)	
CCCCCCCCCC(=O)N(C)C	-5.31% (inactive)	
CCCCc1ccc(N)cc1	-2.72% (inactive)	
CC1=CC(=O)CC(C)(C)C1(O)/C=C/C(C)=C\C(=O)O (stereo not given)	-29% (inactive)	
CCCCCCCCCCCCC	-11% (inactive)	
FC(F)(F)C(F)(F)C(F)(F)C(F)(F)C(F)(F)C(F)(F)C(F)(F)C(F)(F)C(F)(F)C(F)(F)F	-16.5% [at 5.62 µM] (inactive)	
CC(=O)OCC(=O)[C@@]1(O)CCC2C3CCC4=CC(=O)CC[C@]4(C)C3[C@@H](O)C[C@@]21C (stereo not given in full)	-10.2% [at 28.5 µM] (inactive)	
COc1cc2c(cc1OC)C(=O)C(CC1CCN(Cc3ccccc3)CC1)C2 (stereo not given)	-18% [at 28.5 µM] (inactive)	
Cc1ccco1	-4.85% (inactive)	
Cc1cscn1	2.94% (inactive)	
CN1CC(=O)NC1=N	1.84% [at 28.5 µM] (inactive)	
CC1=NC(C)OC1C (stereo not given)	-1.67% (inactive)	

SMILES	activity, negative = inhibition	Potency
COC(=O)c1ccc(I)cc1S(=O)(=O)NC(=O)Nc1nc(C)nc(OC)n1	9.64% (inactive)	
Cc1cc(O)c(C(C)(C)C)cc1C(C)(C)C		18.8 µM (active)
COc1cccc(-c2ccc(/C=C\CN3CCCCCC3)cc2Cl)c1	16.3% (inactive)	
CC(=O)OCC[N+](C)(C)C	-57.6% [at 28.5 µM] (inactive)	
Nc1ccc(C(=O)Oc2ccccc2)c(O)c1	-9.9% [at 28.5 µM] (inactive)	
CO[Si](CCCNc1ccccc1)(OC)OC	10.2% (inactive)	
N#CSCC(=O)O	6.12% [at 28.5 µM] (inactive)	
O=S(=O)(O)c1ccc(O)c2ncccc12	52.3% (inactive)	
O=C(O)CCC(=O)C(=O)O	4.97% (inactive)	
Cc1c(C)c([N+](=O)[O-])c(C(C)(C)C)c([N+](=O)[O-])c1C	-6.99% (inactive)	
CC(C)(C)NCCNC(C)(C)C	18% (inactive)	
CCNC(=O)C(C)OC(=O)Nc1ccccc1 (stereo not given)	9.38% (inactive)	
Cc1cc(-c2ccccc2)nnc1NCCN1CCOCC1	-3.48% [at 28.5 µM] (inactive)	
Nc1ncnc(Nc2ccccc2)n1	-13.5% [at 28.5 µM] (inactive)	
N#CCc1ccc(Cl)cc1Cl	6.42% (inactive)	
COC(=O)C1CC(=O)C(C(=O)OC)CC1=O (stereo not given)	1.92% [at 5.62 µM] (inactive)	
CN(C)CCn1nnnc1SCC1=C(C(=O)O)N2C(=O)[C@@H](NC(=O)Cc3csc(N)n3)[C@H]2SC1	3.5% [at 28.5 µM] (inactive)	
O=C1c2ccccc2C(=O)C1c1ccc(Br)cc1	-0.778% [at 28.5 µM] (inactive)	
CCCC(c1cc(C(C)(C)C)c(O)cc1C)c1cc(C(C)(C)C)c(O)cc1C	11.6% (inactive)	
COc1ccc(OC)c(N=Nc2c(O)ccc3ccccc23)c1	-2.64% (inactive)	
